tested on: HepG2; assay: GSK_TCMDC: Percent inhibition of human HepG2 cell line. Test compounds present at 10uM.; type: functional

| SMILES | Inhibition |
| --- | --- |
| CCN(CC)CCCC(C)Nc1c(-c2ccc(OC)cc2)cnc2ccccc12 (stereo not given) | 3% |
| COc1ccc(CNC(=O)NC2CCN(c3ccnc(Nc4ccc(F)cc4)n3)C2)cc1 (stereo not given) | 4% |
| COc1cc(F)c2ncc(Cl)c(CCN3CCC(NCc4cc5c(cn4)OCCO5)CC3)c2c1.Cl | 2% |
| S=C(NCCCCCN1CCC(c2c[nH]c3ccccc23)CC1)Nc1cccc(I)c1 | 69% |
| CN1CCN(c2ccc(-c3cccc(NC(=O)c4cccc(Cl)c4)c3)nn2)CC1 | 5% |
| COc1ccc2nc(/N=C3\NC(c4ccccn4)(c4ccccn4)C(=O)N3C)[nH]c2c1 | 65% |
| Cn1c(N)c(C(=O)CSc2ncc(-c3ccc(F)cc3)n2Cc2ccccc2)c(=O)n(C)c1=O | 11% |
| CN1CCC(NCc2ccc(-c3ccc(S(=O)(=O)NCc4ccccc4)c(F)c3)cc2)CC1.O=C(O)C(F)(F)F | 53% |
| Cc1nc2ccccc2c(O)c1-c1ccc(Cl)cc1 | 0% |
| O=c1cc(NCCCNCc2cc(F)cc(C(F)(F)F)c2)[nH]c2ccccc12 | 0% |
| COc1cc2nc(N3CCN(c4cc(C)ccc4C)CC3)nc(N)c2cc1OC.Cl | 66% |
| O=C(Nc1ccc(-c2ccccc2)cc1)Nc1cccc(Cn2ncc(N3CCNCC3)c(Cl)c2=O)c1.O=C(O)C(F)(F)F | 30% |
| O=C(NCCCCN1CCC(c2ccc([N+](=O)[O-])cc2)CC1)c1ccc(NC(=O)c2ccc(Cl)cc2)cc1 | 15% |
| Cc1cc(=O)oc2c1ccc1oc(C(O)c3ccc(Cl)cc3)c(C)c12 (stereo not given) | 0% |
| COc1ccc(-c2nc(NC(=O)Cc3coc4cc(OC)ccc34)sc2C)cc1 | 9% |
| Cl.O=c1cc(NCCCNCc2ccc(Cl)c(Cl)c2)[nH]c2ccc(Oc3ccccc3)cc12 | 1% |
| N=C(Nc1cccc(Cc2ccccc2)n1)Nc1ncccn1 | 51% |
| O=C(Nc1cccc(-c2ccc(CN3CCCC3)cc2)c1)c1ccc(F)cc1.O=C(O)C(F)(F)F | 23% |
| CCCCCCCNC(=O)NCC1CCCN(CCCCCNC(=O)/C=C/c2ccc(Cl)c(Cl)c2)C1 (stereo not given) | 98% |
| N#Cc1cccc(NC(=O)Nc2cccc(-c3ccc(-c4nc5cc(C(F)(F)F)ccc5[nH]4)cc3)c2)c1 | 54% |

| SMILES | Inhibition |
| --- | --- |
| CCN(CCCN1CCCCC1)c1cc(C)nc(Nc2ccc(C)cc2Br)n1.O=C(O)C(F)(F)F | 49% |
| COc1cc(C)nc2ccc(NC(=O)Nc3ccc4nc(C)cc(OC)c4c3)cc12 | 79% |
| Br.CCCc1cccc(OC)c1OCCCON1C(N)=NC(N)=NC1(C)C | 65% |
| O=S(=O)(c1cc(Cl)ccc1Cl)N1CCCCC(c2ccc(C(F)(F)F)cc2)=N1 | 15% |
| Fc1ccc2[nH]c(-c3ccc(-c4ccc(CN5CCC(CCN6CCCCC6)CC5)cc4)cc3)nc2c1.O=C(O)C(F)(F)F | 98% |
| O=C(c1cccc(-c2ccc(-c3nc4cc(C(F)(F)F)ccc4[nH]3)cc2)c1)N1CCCCC1CN1CCC(O)C1 (stereo not given) | 19% |
| Cl.N=C(NCCc1ccccc1Cl)c1ccc2ccccc2c1 | 25% |
| COc1ccc(N2CCN(CCCCNC(=O)c3ccc(NC(=O)c4ccc(Cl)cc4)cc3)CC2)c(OC)c1.Cl | 25% |
| COc1ccc2ncc(C#N)c(CCN3CCC(NCc4ccc5c(n4)NC(=O)CS5)CC3)c2n1.Cl | 9% |
| CN(C(=O)C1(c2ccc(Cl)cc2)CC1)C1CCN(CCCCCNC(=O)/C=C/c2ccc(Cl)c(Cl)c2)CC1 | 91% |
| COc1ccc(CN2CCCC(OC(c3ccc(F)cc3)c3ccc(F)cc3)C2)c(O)c1 (stereo not given) | 16% |
| CCC(C)(C)c1ccc(OCCCC(=O)Nc2ccc(Cl)c([N+](=O)[O-])c2)c(C(C)(C)CC)c1 | 0% |
| Nc1nc2c(ncn2OC[C@H](CO)OCP(=O)(O)O)c(=O)[nH]1 | 5% |
| C[C@H](Cc1ccc(CCc2ccc(C[C@@H](C)NC[C@H](O)c3cccc(Cl)c3)cc2)cc1)NC[C@H](O)c1cccc(Cl)c1.Cl | 100% |
| COC(=O)CCCCOc1cc(Cc2cnc(N)nc2N)cc(OC)c1OC | 0% |
| Cc1c(Cl)cccc1S(=O)(=O)Nc1ccc(CCN2CCC(N)CC2)cc1.Cl | 23% |
| Cc1c(C)n(C2CCCCC2)c2ncnc(OC3CCN(CC(=O)NC4CC4)CC3)c12 | 21% |
| CC(C)NCc1ccc(-c2ccc(NC(=O)c3cccc(Cl)c3)cc2)cc1.O=C(O)C(F)(F)F | 36% |
| O=C(Nc1cccc(-c2cccc(-c3nc4ccccc4[nH]3)c2)c1)Nc1ccc(F)c(F)c1F | 78% |
| Cc1cc(NC(=O)Nc2ccc(N(C)C)cc2)c2cc(Cl)ccc2n1.Cl | 0% |

— ChEMBL document CHEMBL1157539, “Thousands of chemical starting points for antimalarial lead identification” (Nature, 2010)
